The record followed here is PubChem BioAssay AID488920 (Sanford-Burnham Center for Chemical Genomics, 2010).

The structures appear in SMILES notation. Active and inactive are the calls of the source. Rule as the data show it: active = IC50 below about 3 µM; inactive = the rest.

One may read the IC50 as the concentration that gives 50% inhibition.

This test in a line: luminescent readout interference, potency – biochemical, luminescence, artefact control for SENP inhibitor project, dose response (AID 488920). To be noted: luminescence interference counterscreen, spectral interferers. In general terms: Counterscreens check selectivity or assay interference.
As to `CCOC(=O)c1c(NS(=O)(=O)c2ccccc2)n(CCCOC)c2nc3ccccc3nc12`, the IC50 is > 5 µM (inactive). Then `CCC(C)NC(=O)c1c(N)n(CCCOC)c2nc3ccccc3nc12` (stereo not drawn), with > 5 µM (inactive); and `COc1cc2c(cc1OC)-c1c(OC)c(OC)cc3c1C(C2)N(C)CC3` (stereo not drawn), with > 5 µM (inactive).
